Values joined by “and” are separate entries in the source; they are usually repeats but may differ in a detail not shown here. Identical values can stand only once. Records with an inconclusive call do not appear. Some compounds were tested as several samples or in several runs, with calls that do not always agree. Active and inactive are the calls of the source. The calls were made as follows, unless noted: active = hit-call score of the fitted dose curve at least 0.9, where 1 is the maximum; inactive = score below 0.9.
Experiments:
[1] = biological target: Oxysterols receptor LXR-alpha (Homo sapiens) (UniProt Q13133); experiment: ATG_LXRa_TRANS: Attagene TRANS-FACTORIAL HepG2 Assay for human Liver X Receptor alpha (LXRa) (AID 2282980; active = hit-call score of the fitted dose curve at least 0.9, where 1 is the maximum); settings: HepG2 Attagene TRANS reporter, LXRa transactivation
Procedure, shortened: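 Transient HepG2 transfectants, 24 h dosing, RT-PCR/CE mRNA reporter quantitation; gain-of-signal vs DMSO.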

[2] = biological target: Hepatocyte nuclear factor 4-alpha (Homo sapiens) (UniProt P41235); experiment: ATG_HNF4a_TRANS: Attagene TRANS-FACTORIAL HepG2 Assay for human Hepatocyte Nuclear Factor 4 alpha (HNF4a) (AID 2282982; active = hit-call score of the fitted dose curve at least 0.9, where 1 is the maximum); settings: HepG2 HNF4a transactivation reporter, mRNA readout
Procedure, shortened: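 Transfected HepG2 reporter cells are dosed for 24 h; reporter RNA is reverse-transcribed, amplified, fluorescently labelled and HpaI-digested before CE sizing. Positive-direction fit against DMSO.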

[3] = biological target: Transcriptional activator Myb (Homo sapiens) (UniProt P10242); experiment: ATG_Myb_CIS: Attagene CIS-FACTORIAL HepG2 Assay for human Myeloblastosis (Myb) Proto-Oncogene Transcription Factor (AID 2282986); settings: HepG2 Attagene CIS-FACTORIAL Myb reporter transcription; actives raise or lower the signal
Procedure, shortened: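 Transiently transfected HepG2 cells carrying a multiplexed cis-promoter reporter set report endogenous Myb activity after 24 h compound exposure. Reporter mRNA is read by RT-PCR with capillary electrophoresis of fluorescent products, fitted bidirectionally against DMSO.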

[4] = biological target: Nuclear respiratory factor 1 (Homo sapiens) (UniProt Q16656); experiment: ATG_NRF1_CIS: Attagene CIS-FACTORIAL HepG2 Assay for human Nuclear Respiratory Factor 1 (NRF1) Orphan Gene (AID 2282987); settings: HepG2 NRF1 cis-element reporter, Attagene multiplex; actives raise or lower the signal
Procedure, shortened: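 HepG2 cells transiently transfected with multiple cis-regulated reporter units, exposed 24 h. Reporter mRNAs measured by RT-PCR, fluorescent labelling, HpaI digestion and capillary electrophoresis; bidirectional fitting against DMSO.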

[5] = ATG_NFI_CIS: Attagene CIS-FACTORIAL HepG2 Assay for human Nuclear Factor I (NFI) (AID 2282989); settings: HepG2 cis-regulatory reporter, NFI response element transcription; actives raise or lower the signal
Procedure, shortened: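 Reporter transcription driven by endogenous transcription factors in HepG2 cells; 24 h treatment. Quantitation by labelled RT-PCR fragments on capillary electrophoresis, gain- or loss-of-signal relative to DMSO.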

[6] = ATG_NF_kB_CIS: Attagene CIS-FACTORIAL HepG2 Assay for human Nuclear Factor Kappa B (NF-kB) (AID 2282991); settings: HepG2 Attagene cis-factorial NF-kB reporter mRNA; actives raise or lower the signal
Procedure, shortened: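 HepG2 cells transfected with cis-promoter-driven reporter units, so endogenous transcription factor activity is measured. Reporter mRNA quantified 24 h after dosing by RT-PCR and capillary electrophoresis, with bidirectional fitting against DMSO.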

[7] = ATG_NRF2_ARE_CIS: Attagene CIS-FACTORIAL HepG2 Assay for human Nuclear Factor Erythroid 2 Related Factor 2 (NFR2) response to Antioxidant Response Elements (ARE) (AID 2282992); settings: HepG2 Attagene ARE/NRF2 reporter, transcription factor activity; actives raise or lower the signal;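 as to AC50: reporter mRNA level measured by RT-PCR and capillary electrophoresis fluorescence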
Procedure, shortened: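 Multiplexed reporter mRNA profiling in HepG2 after a 24 h chemical exposure. Curves fitted in both directions relative to DMSO negative control.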

[8] = ATG_Oct_MLP_CIS: Attagene CIS-FACTORIAL HepG2 Assay for human Octamer-Binding Transcription Factor (Oct) (AID 2282993); settings: HepG2 Attagene cis-factorial Oct reporter, mRNA; actives raise or lower the signal
Procedure, shortened: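 Transfected HepG2 cells, 24 h treatment. Reporter mRNA quantified by RT-PCR–capillary electrophoresis; bidirectional fitting against DMSO.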

[9] = biological target: Cellular tumor antigen p53 (Homo sapiens) (UniProt P04637); experiment: ATG_p53_CIS: Attagene CIS-FACTORIAL HepG2 Assay for human p53 Transcription Factor (AID 2282994); settings: HepG2 p53 cis-element reporter, Attagene mRNA; actives raise or lower the signal
Procedure, shortened: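 Multiplexed reporter mRNA assay in human HepG2 liver cells; cis-regulated units report endogenous factor activity. Values come from bidirectional curve fitting against DMSO negative control after 24 h treatment.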

[10] = biological target: human Peroxisome Proliferator-activated Receptor alpha (PPARa), PPARA (gene 5465) (UniProt Q07869); experiment: ATG_PPARa_TRANS: Attagene TRANS-FACTORIAL HepG2 Assay for human Peroxisome Proliferator-activated Receptor alpha (PPARa) (AID 2283001; active = hit-call score of the fitted dose curve at least 0.9, where 1 is the maximum;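 as to AC50: potency for gain of reporter signal over DMSO so agonist or activator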)
Procedure, shortened: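 Reporter transcripts from GAL4-UAS units in transfected HepG2 were quantified 24 h after dosing. Detection used reverse transcription, PCR, fluorescent primer extension and capillary electrophoresis, with DMSO as baseline.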

[11] = ATG_M_32_TRANS: Attagene TRANS-FACTORIAL HepG2 Assay for M32 Transcription Factor (Internal Marker) (AID 2282984; active = hit-call score of the fitted dose curve at least 0.9, where 1 is the maximum;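 also: transcript level of a background control reporter unit measured by RT-PCR and capillary electrophoresis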); settings: HepG2 Attagene TRANS M32 internal marker reporter
Procedure, shortened: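 Using transiently transfected HepG2 cells exposed to test chemicals for 24 h, reporter transcripts are converted to labelled cDNA fragments and quantified by capillary electrophoresis. DMSO defines the activity baseline.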

[12] = biological target: Nuclear receptor subfamily 4 group A member 2 (Homo sapiens) (UniProt P43354); experiment: ATG_NURR1_TRANS: Attagene TRANS-FACTORIAL HepG2 Assay for human Nuclear Receptor Related Protein 1 (NURR1) (AID 2282985; active = hit-call score of the fitted dose curve at least 0.9, where 1 is the maximum); settings: HepG2 Attagene TRANS reporter, mRNA readout
Procedure, shortened: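 Cells: HepG2, transiently transfected. Exposure: 24 h. Detection: fluorescence of labelled RT-PCR products separated by capillary electrophoresis; upward fit versus DMSO.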

[13] = biological target: Myc proto-oncogene protein (Homo sapiens) (UniProt P01106); experiment: ATG_Myc_CIS: Attagene CIS-FACTORIAL HepG2 Assay for human Myelocytomatosis (Myc) Proto-Oncogene Transcription Factor (AID 2282990); settings: HepG2, Attagene cis-reporter transcription factor activity; actives raise or lower the signal
Procedure, shortened: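 Cells of the HepG2 human liver line bear multiple cis-driven reporter transcription units. Reporter mRNA after 24 h exposure is reverse-transcribed, amplified, labelled and resolved by capillary electrophoresis, with gain- or loss-of-signal fitting relative to DMSO.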

[14] = BSK_3C_TissueFactor: BioMAP Diversity Plus: 3C Assay for Tissue Factor Biomarker Activity (AID 2282997); settings: BioMAP 3C HUVEC, tissue factor biomarker readout; actives raise or lower the signal
Procedure, shortened: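 Values derive from bidirectional curve fitting against DMSO of Tissue Factor ELISA signals, taken 24 h after dosing primary human umbilical vein endothelial cells.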

[15] = BSK_3C_uPAR: BioMAP Diversity Plus: 3C Assay for Urokinase-type plasminogen activator receptor (uPAR) Biomarker Activity (AID 2282998); settings: BioMAP 3C HUVEC, uPAR biomarker ELISA; actives raise or lower the signal
Procedure, shortened: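 Readout: ELISA for surface uPAR. System: human umbilical vein endothelial primary cells, 24 h after chemical exposure. Analysis: bidirectional fit, DMSO baseline.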

[16] = BSK_3C_VCAM1: BioMAP Diversity Plus: 3C Assay for Vascular cell adhesion molecule 1 (VCAM1) Biomarker Activity (AID 2282999); settings: BioMAP 3C HUVEC, VCAM1 ELISA, cytokine-stimulated; actives raise or lower the signal
Procedure, shortened: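 Endothelial cells from human umbilical vein are treated with test chemical. At 24 h, VCAM-1 is measured by ELISA, and responses in either direction are fitted relative to DMSO.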

[17] = BSK_4H_Eotaxin3: BioMAP Diversity Plus: 4H Assay for Eotaxin 3 Biomarker Activity (AID 2283000); settings: primary human endothelial cells (HUVEC); actives raise or lower the signal
Procedure, shortened: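 Endothelial primary cells (human umbilical vein) exposed to compound for 24 h. ELISA detection of Eotaxin-3.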

[18] = ATG_M_06_TRANS: Attagene TRANS-FACTORIAL HepG2 Assay for M06 Transcription Factor (Internal Marker) (AID 2282983; active = hit-call score of the fitted dose curve at least 0.9, where 1 is the maximum;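 as to AC50: potency for rise in reporter mRNA above DMSO baseline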); settings: HepG2 Attagene TRANS M06 internal marker reporter
Procedure, shortened: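 Measured by capillary electrophoresis of fluorescently labelled RT-PCR products, this endpoint reflects reporter mRNA in HepG2 cells harbouring exogenous NR-GAL4 reporter constructs after 24 h exposure, with DMSO as baseline.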

[19] = biological target: Oxysterols receptor LXR-beta (Homo sapiens) (UniProt P55055); experiment: ATG_LXRb_TRANS: Attagene TRANS-FACTORIAL HepG2 Assay for human Liver X Receptor beta (LXRb) (AID 2282981; active = hit-call score of the fitted dose curve at least 0.9, where 1 is the maximum); settings: HepG2 Attagene TRANS GAL4-LXRb reporter, mRNA
Procedure, shortened: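 Cells: HepG2, transiently transfected with GAL4-UAS reporter units plus LXRb-Gal4 fusion. Treatment: 24 h. Detection: reporter mRNA by RT-PCR, 6-FAM labelling, HpaI digestion, capillary electrophoresis.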

Measured: AC50

Sequence of Oxysterols receptor LXR-alpha (Homo sapiens) (Q13133 whole entry, looked up): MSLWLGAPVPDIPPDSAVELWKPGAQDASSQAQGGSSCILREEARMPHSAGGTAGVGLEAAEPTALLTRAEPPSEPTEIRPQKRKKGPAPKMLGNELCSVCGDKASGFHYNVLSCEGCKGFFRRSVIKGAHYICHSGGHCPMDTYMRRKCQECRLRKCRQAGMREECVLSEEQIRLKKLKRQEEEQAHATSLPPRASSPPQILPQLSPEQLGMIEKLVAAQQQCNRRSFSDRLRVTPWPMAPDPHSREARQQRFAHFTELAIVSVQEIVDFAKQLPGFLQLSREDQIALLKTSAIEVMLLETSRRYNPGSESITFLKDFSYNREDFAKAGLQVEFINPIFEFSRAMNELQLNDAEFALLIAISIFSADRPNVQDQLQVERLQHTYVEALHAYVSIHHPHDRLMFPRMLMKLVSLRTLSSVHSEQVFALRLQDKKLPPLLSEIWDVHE
Sequence of Cellular tumor antigen p53 (Homo sapiens) (P04637 whole entry, looked up): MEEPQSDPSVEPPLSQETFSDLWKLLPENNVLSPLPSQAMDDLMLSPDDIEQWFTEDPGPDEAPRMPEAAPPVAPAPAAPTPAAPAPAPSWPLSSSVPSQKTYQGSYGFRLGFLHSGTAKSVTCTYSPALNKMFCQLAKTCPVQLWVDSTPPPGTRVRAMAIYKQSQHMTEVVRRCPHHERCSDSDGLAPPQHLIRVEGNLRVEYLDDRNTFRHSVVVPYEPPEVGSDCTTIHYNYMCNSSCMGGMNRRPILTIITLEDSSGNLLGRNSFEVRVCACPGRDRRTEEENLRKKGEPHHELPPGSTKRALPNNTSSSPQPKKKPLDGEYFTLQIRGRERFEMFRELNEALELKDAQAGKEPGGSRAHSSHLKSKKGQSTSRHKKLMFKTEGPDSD
Sequence of Transcriptional activator Myb (Homo sapiens) (P10242 whole entry, looked up): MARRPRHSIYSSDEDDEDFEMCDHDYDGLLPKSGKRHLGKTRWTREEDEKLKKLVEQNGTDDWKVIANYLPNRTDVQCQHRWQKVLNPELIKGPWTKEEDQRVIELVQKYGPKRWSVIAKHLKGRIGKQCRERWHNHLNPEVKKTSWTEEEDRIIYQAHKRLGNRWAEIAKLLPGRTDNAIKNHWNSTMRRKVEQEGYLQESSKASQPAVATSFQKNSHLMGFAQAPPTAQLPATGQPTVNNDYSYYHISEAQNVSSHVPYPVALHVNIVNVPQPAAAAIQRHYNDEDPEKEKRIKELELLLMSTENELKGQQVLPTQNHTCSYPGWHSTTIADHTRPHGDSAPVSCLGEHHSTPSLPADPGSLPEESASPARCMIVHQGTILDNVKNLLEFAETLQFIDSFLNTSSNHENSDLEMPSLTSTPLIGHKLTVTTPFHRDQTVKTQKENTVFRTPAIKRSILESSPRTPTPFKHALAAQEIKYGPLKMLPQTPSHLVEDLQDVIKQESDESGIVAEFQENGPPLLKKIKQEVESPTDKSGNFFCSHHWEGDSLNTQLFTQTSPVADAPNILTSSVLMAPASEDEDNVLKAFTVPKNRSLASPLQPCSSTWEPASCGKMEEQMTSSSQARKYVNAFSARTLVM
Sequence of Oxysterols receptor LXR-beta (Homo sapiens) (P55055 whole entry, looked up, the tested form may be a part): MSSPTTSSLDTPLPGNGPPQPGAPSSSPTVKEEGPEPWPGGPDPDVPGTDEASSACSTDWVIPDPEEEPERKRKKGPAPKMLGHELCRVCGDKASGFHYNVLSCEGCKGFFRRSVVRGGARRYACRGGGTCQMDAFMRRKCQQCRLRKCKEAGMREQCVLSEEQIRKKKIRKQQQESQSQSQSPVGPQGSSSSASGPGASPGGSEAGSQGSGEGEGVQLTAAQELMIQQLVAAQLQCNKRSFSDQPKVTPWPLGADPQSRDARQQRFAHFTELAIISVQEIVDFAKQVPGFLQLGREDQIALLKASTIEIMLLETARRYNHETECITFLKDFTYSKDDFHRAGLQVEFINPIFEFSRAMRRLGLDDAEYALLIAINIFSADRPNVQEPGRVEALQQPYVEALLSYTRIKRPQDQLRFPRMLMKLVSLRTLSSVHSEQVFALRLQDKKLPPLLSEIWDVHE
Sequence of Nuclear receptor subfamily 4 group A member 2 (Homo sapiens) (P43354 whole entry, looked up): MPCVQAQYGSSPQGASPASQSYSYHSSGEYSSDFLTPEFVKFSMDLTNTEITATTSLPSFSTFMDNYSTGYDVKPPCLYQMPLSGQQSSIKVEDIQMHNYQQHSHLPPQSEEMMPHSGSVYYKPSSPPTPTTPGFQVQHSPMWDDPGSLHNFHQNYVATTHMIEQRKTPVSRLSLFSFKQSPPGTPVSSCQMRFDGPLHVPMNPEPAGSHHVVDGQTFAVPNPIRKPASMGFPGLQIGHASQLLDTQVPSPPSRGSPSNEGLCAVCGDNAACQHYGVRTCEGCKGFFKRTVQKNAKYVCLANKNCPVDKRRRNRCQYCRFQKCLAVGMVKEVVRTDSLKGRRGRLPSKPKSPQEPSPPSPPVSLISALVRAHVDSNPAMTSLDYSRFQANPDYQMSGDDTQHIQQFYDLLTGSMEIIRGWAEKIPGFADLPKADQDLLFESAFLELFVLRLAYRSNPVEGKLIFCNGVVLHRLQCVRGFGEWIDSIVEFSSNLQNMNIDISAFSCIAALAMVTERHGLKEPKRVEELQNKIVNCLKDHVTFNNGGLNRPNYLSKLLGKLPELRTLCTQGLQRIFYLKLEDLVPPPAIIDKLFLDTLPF
Sequence of Nuclear respiratory factor 1 (Homo sapiens) (Q16656 whole entry, looked up): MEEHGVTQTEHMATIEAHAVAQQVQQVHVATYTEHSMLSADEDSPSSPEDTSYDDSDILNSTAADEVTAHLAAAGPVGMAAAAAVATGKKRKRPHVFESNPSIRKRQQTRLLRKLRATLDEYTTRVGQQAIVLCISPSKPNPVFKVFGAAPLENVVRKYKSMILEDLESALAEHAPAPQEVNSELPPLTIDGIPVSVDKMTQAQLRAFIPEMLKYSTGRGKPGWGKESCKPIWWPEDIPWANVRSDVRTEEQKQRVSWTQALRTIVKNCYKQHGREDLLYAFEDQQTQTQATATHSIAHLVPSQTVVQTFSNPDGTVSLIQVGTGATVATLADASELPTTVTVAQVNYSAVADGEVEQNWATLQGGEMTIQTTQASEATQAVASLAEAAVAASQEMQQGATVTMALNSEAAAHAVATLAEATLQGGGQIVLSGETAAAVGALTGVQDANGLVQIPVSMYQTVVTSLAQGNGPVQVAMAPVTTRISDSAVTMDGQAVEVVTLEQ
Sequence of Hepatocyte nuclear factor 4-alpha (Homo sapiens) (P41235 whole entry, looked up): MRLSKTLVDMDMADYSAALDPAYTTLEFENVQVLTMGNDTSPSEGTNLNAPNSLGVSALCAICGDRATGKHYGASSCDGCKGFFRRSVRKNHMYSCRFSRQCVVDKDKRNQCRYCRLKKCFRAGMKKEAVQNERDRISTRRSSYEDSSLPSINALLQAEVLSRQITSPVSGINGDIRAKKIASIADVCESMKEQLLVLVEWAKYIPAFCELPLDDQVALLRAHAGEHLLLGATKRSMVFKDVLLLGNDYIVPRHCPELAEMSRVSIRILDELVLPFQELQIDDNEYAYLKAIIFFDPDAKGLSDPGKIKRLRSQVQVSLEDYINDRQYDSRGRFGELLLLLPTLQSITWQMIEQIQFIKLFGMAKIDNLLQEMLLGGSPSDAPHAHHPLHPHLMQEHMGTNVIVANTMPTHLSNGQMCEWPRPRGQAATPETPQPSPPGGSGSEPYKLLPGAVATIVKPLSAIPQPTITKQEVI
Sequence of Myc proto-oncogene protein (Homo sapiens) (P01106 whole entry, looked up): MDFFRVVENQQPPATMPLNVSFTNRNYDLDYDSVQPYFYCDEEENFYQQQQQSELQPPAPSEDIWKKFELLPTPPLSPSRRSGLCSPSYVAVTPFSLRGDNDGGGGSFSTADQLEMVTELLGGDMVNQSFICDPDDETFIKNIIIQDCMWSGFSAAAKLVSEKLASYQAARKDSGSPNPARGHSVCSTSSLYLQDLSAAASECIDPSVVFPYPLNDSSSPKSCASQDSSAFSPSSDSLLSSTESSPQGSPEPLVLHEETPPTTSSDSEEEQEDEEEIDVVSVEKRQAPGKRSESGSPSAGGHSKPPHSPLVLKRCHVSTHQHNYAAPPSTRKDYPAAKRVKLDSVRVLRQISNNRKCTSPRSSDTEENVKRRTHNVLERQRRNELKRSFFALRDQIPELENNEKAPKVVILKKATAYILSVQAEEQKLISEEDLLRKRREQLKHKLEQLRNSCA
Sequence of human Peroxisome Proliferator-activated Receptor alpha (PPARa), PPARA (gene 5465) (Q07869 whole entry, looked up, the tested form may be a part): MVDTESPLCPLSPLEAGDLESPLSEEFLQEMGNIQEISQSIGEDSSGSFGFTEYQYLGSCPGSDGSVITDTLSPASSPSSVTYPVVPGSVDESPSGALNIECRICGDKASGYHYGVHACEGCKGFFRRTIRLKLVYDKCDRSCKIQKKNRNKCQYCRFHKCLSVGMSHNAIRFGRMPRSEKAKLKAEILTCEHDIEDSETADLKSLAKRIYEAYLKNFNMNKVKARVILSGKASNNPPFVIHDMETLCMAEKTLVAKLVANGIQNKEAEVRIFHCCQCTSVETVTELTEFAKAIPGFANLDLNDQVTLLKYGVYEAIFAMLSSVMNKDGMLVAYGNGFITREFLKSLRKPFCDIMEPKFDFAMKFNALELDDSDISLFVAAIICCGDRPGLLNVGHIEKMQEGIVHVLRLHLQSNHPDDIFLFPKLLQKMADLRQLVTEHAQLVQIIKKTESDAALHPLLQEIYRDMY

O=C(OC(=O)C(F)(F)C(F)(F)F)C(F)(F)C(F)(F)F
inactive: [1] | [2] | [3] | [4] | [5] | [6] | [7] | [8] | [9] | [10]

CCCCC(CC)C(=O)O (stereo not drawn)
inactive: [1] | [2] | [11] | [12] | [3] | [4] | [5] | [13] | [7] | [8] | [14] | [15] | [16] | [17] | [10]

O=C(O)C(=O)O
inactive: [1] | [18] | [11] | [3] | [4] | [5] | [13] | [6] | [7] | [8] | [9] | [10]

O=C(NCc1ncc(C(F)(F)F)cc1Cl)c1c(Cl)cccc1Cl
active: [6] 21.8 µM
inactive: [1] | [2] | [18] | [11] | [3] | [4] | [5] | [8] | [9] | [14] | [15] | [16] | [10]

CN(CCO)S(=O)(=O)C(F)(F)C(F)(F)C(F)(F)C(F)(F)C(F)(F)C(F)(F)C(F)(F)C(F)(F)F
inactive: [1] | [2] | [18] | [12] | [3] | [4] | [5] | [6] | [7] | [8] | [9] | [14] | [15] | [16] | [10]

C[C@]12CC[C@@H]3c4ccc(O)cc4CC[C@H]3[C@@H]1C[C@@H](O)[C@@H]2O
inactive: [1] | [2] | [18] | [11] | [12] | [3] | [4] | [5] | [13] | [6] | [7] | [8] | [9] | [14] | [15] | [16] | [10]

CC1CCC(C(=O)O)CC1 (stereo not drawn)
inactive: [1] | [19] | [11] | [3] | [4] | [5] | [13] | [6] | [7] | [8] | [9]

Oc1cc2ccccc2cc1O
inactive: [1] | [2] | [12] | [3] | [4] | [5] | [13] | [6] | [8] | [9] | [14] | [15] | [16]
active: [10] 42.8 µM

Nc1ccc(O)c(C(=O)O)c1
inactive: [1] | [2] | [11] | [12] | [3] | [4] | [5] | [13] | [6] | [7] | [8] | [9] | [10]

O=c1cc(-c2ccccc2)oc2ccc3ccccc3c12
inactive: [1] | [2] | [11] | [12] | [3] | [4] | [5] | [13] | [6] | [8] | [9] | [10]

CCCCc1oc2ccccc2c1C(=O)c1cc(I)c(OCCN(CC)CC)c(I)c1
active: [8] 27.3 µM | [14] 10.2 µM | [15] 6.63 µM | [16] 22.6 µM | [17] 19.6 µM
inactive: [1] | [19] | [11] | [3] | [13] | [9]

C=CC(=O)OCCN(CC)CC
active: [5] 27.4 µM | [7] 144 µM | [8] 48.9 µM | [9] 169 µM
inactive: [1] | [2] | [11] | [12] | [3] | [4] | [13] | [6] | [10]

O=C1OC(=O)C(F)(F)C1(F)F
inactive: [1] | [19] | [11] | [3] | [4] | [5] | [13] | [6] | [7] | [8] | [9] | [10]

CC1=CC(=O)c2ccccc2C1=O
inactive: [1] | [2] | [12] | [3] | [4] | [5] | [13] | [6] | [8] | [9] | [10]

C/C=C/C(=O)C1=C(C)CCCC1(C)C
inactive: [1] | [18] | [11] | [3] | [4] | [6]
active: [12] 152 µM | [5] 65.1 µM | [7] 3.93 µM | [8] 27.1 µM | [9] 164 µM

NC(=NCCCCCCN=C(N)/N=C(\N)Nc1ccc(Cl)cc1)/N=C(\N)Nc1ccc(Cl)cc1
inactive: [1] | [2] | [18] | [11] | [12] | [3] | [4] | [5] | [13] | [8] | [9] | [10]
active: [2] 25.7 µM | [18] 23.3 µM | [3] 18.3 µM and 48.2 µM | [4] 7.2 µM and 38.6 µM | [13] 90.5 µM and 24.6 µM | [8] 23.5 µM | [9] 8.29 µM and 8.25 µM | [14] 4.88 µM | [15] 2.61 µM | [16] 7.92 µM
